# Hits are enriched below; roughly 4% of the tested compounds scored in any of these assays.
# GALC G270D up: galactocerebrosidase G270D activity enhancement, cell-based; P54803; 145M-Twi-hGALC-G270D cells (Twitcher mouse brain line with human GALC G270D), HMU-beta-Gal fluorescence, 48 h; Potency, µM (top dose mostly 57.5 µM), usual class: activators; 45,000 compounds, 0.1% hits; also: potency is read from the fitted curve at half-maximal effect; 0% is about no effect; nearly all actives have a fitted effect of over 65% in size
#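 Live 145M-Twi cells (Twitcher mouse brain-derived, GALC-null) stably expressing human GALC-G270D, with a wild-type GALC line, were compound-treated. Residual GALC activity was then read as fluorescence from 0.1 mM final HMU-β-gal at pH 5.2; higher signal means activation.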
# DRV1 agonist: agonists of human resolvin D1 receptor DRV1 (GPR32) | AID 1346428 | activation, % at 76.9 µM | O75388 | CHO-K1 GPR32 beta-arrestin PathHunter luminescence, 90 min; zero percent set by DMSO-only wells | 48,000 compounds, 2.5% hits;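 active = activation of at least 60% and not above a set upper limit, about 1 call in 100 departs from these limits; inconclusive = activation of 40% to 60%, or above that upper limit; inactive = activation under 40%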; also: 0% is about no effect
#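 CHO-K1 cells stably expressing ProLink-tagged GPR32 and Enzyme Activator-tagged beta-arrestin were seeded at 2,500 cells/well overnight, exposed to compounds for 90 min at 37 °C, then read by beta-Gal complementation chemiluminescence after 1 h detection reagent.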
# p53null 39C kill: p53 null cell cytotoxicity, nonpermissive temperature. 55,000 compounds, 0.97% hits. H1299 p53-null (neo) cells, 39C, ATPlite viability, 24 h. Potency, µM (titrated, usually from 46.1 µM), without a hit: top-dose activity, negative = cell killing, usual class: cytotoxic. AID 904;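 also: potency is read from the fitted curve at half-maximal effect; 0% = DMSO only and -100% = full killing by 100 µM tamoxifen; nearly all actives have a fitted effect of over 50% in size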
#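 ATP-luminescence viability readout (ATPlite, 20 min RT) after 24 hr compound treatment at 39C of H1299-neo or H1299-p53A138V cells; titration up to 46 uM; normalized to DMSO and 100 uM tamoxifen; Hill-fit AC50.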
# OvCa metastasis: ovarian cancer metastasis inhibition, 3D TME model. SKOV3ip1-GFP adhesion/invasion on 3D omental model, fluorescence. Potency, µM (doses to about 45.8 µM), for the others: at the top dose activity change, negative = inhibition, most hits filed as inhibitors. 46,000 compounds, 0.1% hits. AID 1963576;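 also: potency is read from the fitted curve at half-maximal effect; plate controls were DMSO wells for no effect and tomatine positive control wells for full effect; nearly all actives have a fitted effect of over 65% in size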
#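 qHTS, 4-pt dose (0.36-46 umol/L); SKOV3ip1-GFP, 1,200 cells/well, no FBS; primary omental fibroblast/mesothelial co-culture 48 h pre-grown; 2 h RT + 16 h 37 C; PBS wash, 4% PFA; GFP count 488/509 nm.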
# NTMT1 inh: NTMT1 methyltransferase inhibition. Q9BV86. 59,000 compounds, 2.5% hits. Potency, µM (titrated, usually from 114 µM), without a hit: at the top dose activity change, negative = inhibition, usual class: inhibitors. NTMT1 MTase-Glo SAH luminescence, purified enzyme;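 also: potency is read from the fitted curve at half-maximal effect; plate controls were DMSO vehicle for no effect and no enzyme for full effect; nearly all actives have a fitted effect of over 65% in size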
# p53null 32C tox: selectivity test: cytotoxicity in p53 null cells, permissive temperature | H1299-neo p53 null cells, ATP luminescence, 24 h, 32C | 55,000 compounds, 0.62% hits | Potency, µM (titrated, usually from 46.1 µM), without a hit: at the top dose activity change, negative = cytotoxicity, usual class: cytotoxic;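 also: potency is read from the fitted curve at half-maximal effect; 0% = DMSO only and -100% = full killing by 100 µM tamoxifen; nearly all actives have a fitted effect of over 55% in size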
#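 Cells lacking p53 (H1299-neo) are plated at 600 per well and allowed to settle overnight at 37C. Test compounds (up to 46 uM) are added and held 24 hours at 32C, then ATP is quantified by luminescence.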
# Sfp PPTase inh: Sfp PPTase inhibition, chemistry optimization | shares compounds with NTMT1 inh | purified Sfp PPTase enzyme activity, qHTS | Potency, µM (top dose mostly 114 µM), for inactives: at the highest dose activity change, negative = inhibition, actives largely listed as inhibitors | 230 compounds, 78% hits
# HM489 growth: Sfp PPTase inhibitors: growth inhibition of B. subtilis HM489. shares compounds with NTMT1 inh. B. subtilis HM489 (acpS-) growth, BacTiter-Glo, 5 h. Potency, µM (highest dose often 114 µM), for inactives: at the top dose activity change, negative = inhibition, usual class: inhibitors. 220 compounds, 50% hits
# Sfp PPTase gel: Sfp PPTase inhibition, gel-based detection | shares compounds with NTMT1 inh | purified Sfp PPTase, gel-based product detection | Potency, µM (series often up to 250 µM), for the others: at the highest dose activity change, negative = inhibition, most hits filed as inhibitors | 220 compounds, 54% hits
# Sfp inh gel: confirmation of Bacillus subtilis Sfp PPTase inhibitors; shares compounds with NTMT1 inh; AID 602362; 45 compounds, 90% hits; Potency, µM (doses to about 250 µM), without a hit: at the highest dose activity change, negative = inhibition, usual class: inhibitors; purified Sfp PPTase, gel-based product detection
# Sfp inh SAR2: Sfp phosphopantetheinyl transferase inhibition, SAR round 2 | 230 compounds, 87% hits | purified Sfp enzyme, PPTase activity, qHTS | shares compounds with NTMT1 inh | Potency, µM (doses to about 57.1 µM), for the others: at the highest dose activity change, negative = inhibition, most hits filed as inhibitors
# hGST ctr: hGST A1-1 enzyme inhibition, Sfp SAR counter-screen. shares compounds with NTMT1 inh. 55 tested, under 10 active. Potency, µM (doses to about 114 µM), without a hit: at the top dose activity change, negative = inhibition, actives largely listed as inhibitors. hGST A1-1 enzyme activity counter-screen, qHTS. AID 602391
# HSD17B4 inh: counter-screen for HPGD inhibitors: human HSD17B4 inhibition. shares compounds with NTMT1 inh. purified HSD17B4, estradiol/NAD+, NADH fluorescence. Potency, µM (highest dose often 57.1 µM), for the others: at the top dose activity change, negative = inhibition, actives largely listed as inhibitors. 230 compounds, 10% hits
# Target sequence (P51659 whole entry, looked up): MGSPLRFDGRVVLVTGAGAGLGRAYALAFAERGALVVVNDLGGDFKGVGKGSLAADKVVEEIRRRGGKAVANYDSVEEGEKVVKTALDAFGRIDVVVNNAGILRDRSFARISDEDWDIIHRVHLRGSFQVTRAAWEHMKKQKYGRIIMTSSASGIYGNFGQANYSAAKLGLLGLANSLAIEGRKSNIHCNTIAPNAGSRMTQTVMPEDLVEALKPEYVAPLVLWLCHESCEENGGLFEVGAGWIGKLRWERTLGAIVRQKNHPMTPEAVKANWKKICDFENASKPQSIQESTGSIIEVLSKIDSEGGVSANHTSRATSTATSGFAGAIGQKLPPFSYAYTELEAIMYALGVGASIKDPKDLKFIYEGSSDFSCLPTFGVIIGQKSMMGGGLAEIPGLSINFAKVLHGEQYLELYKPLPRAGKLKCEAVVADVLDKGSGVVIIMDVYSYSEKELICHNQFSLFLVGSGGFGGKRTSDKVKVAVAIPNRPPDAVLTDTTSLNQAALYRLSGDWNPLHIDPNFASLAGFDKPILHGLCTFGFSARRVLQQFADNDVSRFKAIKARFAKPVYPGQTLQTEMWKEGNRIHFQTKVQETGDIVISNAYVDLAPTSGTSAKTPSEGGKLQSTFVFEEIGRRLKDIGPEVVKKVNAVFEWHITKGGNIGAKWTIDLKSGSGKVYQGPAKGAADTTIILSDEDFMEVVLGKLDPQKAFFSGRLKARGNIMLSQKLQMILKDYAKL
# ALDH1A1 inh: ALDH1A1 (human) inhibition, HPGD counter-screen. Potency, µM (series often up to 57.1 µM), inactives show at the top dose activity change, negative = inhibition, actives largely listed as inhibitors. 230 compounds, 93% hits. recombinant ALDH1A1, NADH fluorescence, propionaldehyde/NAD+. shares compounds with NTMT1 inh
# NNMT counter: blocks human NNMT methyltransferase; shares compounds with NTMT1 inh; NNMT MTase-Glo luminescence, SAH detection; Potency, µM (top dose mostly 57.1 µM), for inactives: top-dose activity, negative = inhibition, usual class: inhibitors; 120 compounds, 10% hits; AID 1645878
# Active calls of the source: *; i = inactive; ? = inconclusive; / = not tested or not shown; ! = not confirmed by another sample; [ ] = remark or other dose. Unless noted, calls follow the shape of the dose curve; as a rule, active = well fitted curve in the direction sought with a large enough effect; inconclusive = small, poorly fitted or top-dose-only effect, or another doubt; inactive = no such curve, though single readings can be large; an effect the other way counts as inactive or inconclusive.
SMILES,GALC G270D up,DRV1 agonist,p53null 39C kill,OvCa metastasis,NTMT1 inh,p53null 32C tox,Sfp PPTase inh,HM489 growth,Sfp PPTase gel,Sfp inh SAR2,HSD17B4 inh,ALDH1A1 inh,NNMT counter,others
CCCNCC(O)COc1ccccc1C(=O)CCc1ccccc1 (stereo unspecified),i,86.7*!,/,-8.0%,-6.1%,/,/,/,/,/,/,/,/,
CCN1CCN(Cc2ccc(Nc3ncc(F)c(-c4cc(F)c5nc(C)n(C(C)C)c5c4)n3)nc2)CC1,/,/,/,/,10µM*,/,/,/,/,/,/,/,?,
C[C@@H]1CN(CC(=O)N2CC(C)(C)c3ncc(Cc4ccc(F)cc4)cc32)[C@@H](CN2CCOC[C@H]2C)CN1,/,/,/,/,79.4µM*!,/,/,/,/,/,/,/,/,
N#Cc1c(-c2ccco2)no[n+]1[O-],/,/,/,/,10.3%,/,/,/,/,/,/,/,/,
CCn1c(=O)c(-c2ccn[nH]2)cc2c(C)nc(N)nc21,/,/,/,/,-4.8%[57.5 µM],/,/,/,/,/,/,/,-14.4%,
O=C(NC1CCCCC1)c1cc(Nc2cccc(C(F)(F)F)c2)nc2ccccc12,i,7.1,3.7%,6.1%,18.7%,-22.1%,/,/,/,/,/,/,/,
COc1ccnc(NC(=S)N2CCN(c3cccc(Cl)c3Cl)CC2)c1,/,/,/,/,?,/,5.91µM*,5.91µM*,7.94µM*,1.02µM*,0.2%,3.83µM*,/,Sfp inh gel=?;hGST ctr=-0.5%
CCC(=O)N1CCc2cc(Br)cc(S(=O)(=O)N3CCCC(C(=O)Nc4cccc(C)c4C)C3)c21 (stereo unspecified),i,-3.8,14.9%,27.4%,2.6%,-7.3%,/,/,/,/,/,/,/,
COC(=O)C1CCN(c2csc3ccc(C)cc3c2=O)CC1,i,-17.3,-0.4%,7.4%,-23.5%,-11.5%,/,/,/,/,/,/,/,

# Screening data (PubChem BioAssay)
